High-throughput results: PubChem, National Center for Advancing Translational Sciences (NCATS)
Compounds with a hit are over-represented: about 9.2% of the library has one in this group of screens.
ELG1 DNA repair: ELG1-dependent DNA repair inhibition; HEK293T ELG1-luciferase reporter, luminescence, 16 h; DNA damage induced by 5-fluorouridine; Potency, µM (top dose mostly 46.1 µM), without a hit: top-dose activity change, negative = inhibition, actives largely listed as inhibitors; actives 2.3% (n = 330,000); AID 504467; further: on the % scale 0 is the no-effect control and ±100 the full control effect; nearly all actives have a fitted effect of over 55% in size
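DMSO vehicle served as the neutral condition. Each well held 2,000 cells given 5-fluorouridine plus compound; after 16 hr at 37 °C/5% CO2, ONE-Glo was added and luciferase measured 30 min later.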
SMN2 splice enh: increases expression of the SMN2 splice variant. AID 1458. actives 2.8% (n = 210,000). Potency, µM (series often up to 46.1 µM), for inactives: at the highest dose activity change, positive = activation, most hits filed as activators. HEK293 SMN2-luciferase splicing reporter, luminescence, 30-36 h; further: % of control where 0% means no effect; nearly all actives have a fitted effect of over 55% in size
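HEK293 cells carry an SMN2 […]–luciferase reporter in which exon 7 inclusion puts luciferase in frame. Cells were plated 10-12 h before compound addition, then incubated 30-36 h at 37C. ONE-Glo luminescence was read; sodium butyrate at 4.5 mM final served as control.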
FLuc counter: firefly luciferase modulation, counter-screen for miR-21 project; P08659; actives 6.9% (n = 360,000); Potency, µM (highest dose often 57.5 µM), without a hit: top-dose activity change, negative = inhibition, hits mostly inhibitors; purified FLuc, Km substrates, luminescence inhibition;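 further: plate controls were vehicle for no effect and reference inhibitor for full effect; nearly all actives have a fitted effect of over 55% in size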
Target sequence (P08659 whole entry, looked up): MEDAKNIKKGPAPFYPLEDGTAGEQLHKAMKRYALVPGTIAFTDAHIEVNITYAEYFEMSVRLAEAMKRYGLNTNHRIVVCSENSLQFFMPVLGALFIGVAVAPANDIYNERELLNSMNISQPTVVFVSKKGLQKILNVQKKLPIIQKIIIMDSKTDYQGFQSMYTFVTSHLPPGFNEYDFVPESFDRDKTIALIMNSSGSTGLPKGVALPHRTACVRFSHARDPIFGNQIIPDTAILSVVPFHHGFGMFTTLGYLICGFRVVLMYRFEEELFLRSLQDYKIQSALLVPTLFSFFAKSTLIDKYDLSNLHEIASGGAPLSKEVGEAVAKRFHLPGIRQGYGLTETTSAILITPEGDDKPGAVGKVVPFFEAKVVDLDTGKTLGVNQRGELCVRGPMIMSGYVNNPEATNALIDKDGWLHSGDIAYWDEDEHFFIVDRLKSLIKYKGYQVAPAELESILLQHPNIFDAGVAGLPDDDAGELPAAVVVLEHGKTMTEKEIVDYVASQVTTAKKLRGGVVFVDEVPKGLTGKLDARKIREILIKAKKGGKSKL
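Purified P. pyralis luciferase (10nM final) with 10uM D-luciferin and 10uM ATP (Km levels) in 50mM Tris acetate pH 7.5, 10mM Mg acetate, 0.01% Tween-20, 0.05% BSA; qHTS 6-point titration, ~60 µM downward; luminescence read.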
NPC1 prom act: NPC1 promoter activation | Huh7 NPC1 promoter luciferase reporter, 24 h | Potency, µM (highest dose often 9.22 µM), for inactives: at the highest dose activation, usual class: activators | actives 2.4% (n = 320,000) | AID 485313; further: % of control where 0% means no effect; nearly all actives have a fitted effect of over 60% in size
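NPC1 promoter–luciferase Huh7 cells; 24 h compound; luminescence.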
Rab9 prom act: activates the Rab9 promoter; Huh7 Rab9 promoter-luciferase reporter, luminescence, 24 h; Potency, µM (series often up to 9.22 µM), without a hit: at the highest dose activation, negative = inhibition, actives largely listed as activators; actives 2.8% (n = 320,000); further: % of control where 0% means no effect; nearly all actives have a fitted effect of over 60% in size
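Huh7 reporter line, Rab9 promoter upstream of luciferase. Compound exposure 24 h at 37 °C in reduced-serum medium with 10% FBS. Read-out: luminescence.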
ELG1 genotoxic: induces genotoxicity in HEK293T cells with luciferase-tagged ELG1. AID 504466. Potency, µM (series often up to 46 µM), without a hit: at the top dose activity change, positive = activation, actives largely listed as activators. actives 1.3% (n = 330,000). HEK293T ELG1-luciferase reporter, luminescence, 16 h; further: % of control where 0% means no effect; nearly all actives have a fitted effect of over 60% in size
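HEK293T cells expressing luciferase-tagged ELG1 were treated with compound or DMSO for 16 hr at 37°C. Luciferase activity was then read after 30 min with ONE-Glo at room temperature; rising signal flags genetic stress.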
Active calls of the source: *; u = inconclusive; x = not tested or not shown; [ ] = dose if it differs, or a comment. The call rests on the fitted dose curve; in most records, active means well fitted curve in the direction sought with a large enough effect; inconclusive means small, poorly fitted or top-dose-only effect, or another doubt; inactive means no such curve, though single readings can be large; an effect the other way counts as inactive or inconclusive. Potency means the concentration at half of the fitted maximal effect.

SMILES | ELG1 DNA repair | SMN2 splice enh | FLuc counter | NPC1 prom act | Rab9 prom act | ELG1 genotoxic
CCc1nc2ccccc2n1CCCCOc1ccc(Cl)cc1 | x | -36% | u | x | x | x
CCOC(=O)c1c(CSc2nc(C)cc(C)c2C#N)n(C)c2cc(Br)c(OC(C)=O)cc12 | u | -59% | -2% | -21% | -9% | 10%
CCCn1c(NC(=O)c2cccc(S(=O)(=O)N3CCCC3)c2)nc2ccccc21 | 8.2µM* | -25% | 2% | -1% | -15% | -30%
Cc1c(C(=O)Nc2ccccc2)csc1-c1ccccc1 | u | 13µM* | 0.21µM* | 1.1µM* | 0.71µM* | 3.7µM*
Cc1ccc(C2=NN(C(=S)Nc3ccccc3)C(c3ccco3)C2)cc1 (stereo not given) | u | 13µM* | 7.6µM* | 2.8µM* | 3.2µM* | u
Cc1cc(Cl)ccc1OCC(=O)Nc1nc(-c2cccnc2)cs1 | -3% | x | -2% | -3% | 9% | 14%
O=C1/C(=C/c2ccccc2Cl)SC(=S)N1CCC(=O)N1CCCCC1CCO (stereo not given) | -1% | x | u | -8% | -5% | -8%
C(=N\n1cnnc1)/c1ccc2ncccc2c1 | 16% | -7% | 3% | -6% | 4% | 0%
Cc1ccc2nc(-c3cccc(NC(=O)c4ccc5c(c4)OCCO5)c3)oc2c1 | u | -13% | 9.5µM* | 11% | 5% | 12%
O=C(Nc1cccc(S(=O)(=O)N2CCCCC2)c1)c1ccc(Cl)nc1 | 21µM* | x | x | x | x | -6%
O=C(Nc1ccc(N2CCOCC2)cc1)Nc1ccc2nc(-c3ccco3)c(-c3ccco3)nc2c1 | 6.5µM* | -18% | -6% | -3% | -8% | -7%
COc1ccc(-c2cn3nc(SCC(=O)NCC4CCCO4)ccc3n2)cc1 (stereo not given) | u | x | 2.7µM* | u | 1.6µM* | u
COc1cc(OC)cc(C(=O)Nc2ccc(S(=O)(=O)N3CCCCC3c3cccnc3)cc2)c1 (stereo not given) | x | x | -7% | x | x | x
Cc1nn(-c2ccccn2)c2nc(-c3cccs3)cc(C(=O)NCc3ccco3)c12 | u | x | 6.7µM* | 1% | 3% | 3%
Cc1cc(-c2nnc(-c3cccc(Cl)c3)o2)no1 | u | x | 5.4µM* | 3.5µM* | 2.5µM* | u
Cc1oc(-c2ccccc2Cl)nc1CS(=O)(=O)CC(=O)NC1CCCC1 | -5% | x | 7% | -6% | 0% | 1%
CCNC(=O)N(CCOC)CC1CCCN(C2Cc3ccccc3C2)C1 (stereo not given) | -26% | x | 4% | 2% | 0% | -5%
CN(C)S(=O)(=O)c1cccc(C(=O)Nc2cc(Cl)ccc2O)c1 | 5% | -13% | 13µM* | u | u | -1%
Cc1cccc(NC(=O)CSCC(=O)Nc2cc(Cl)ccc2N2CCOCC2)c1 | 1% | x | 3% | 2% | 0% | -12%
COc1ccccc1CNC(=O)CCS(=O)(=O)c1ccc2c(c1)oc(=O)n2C | x | x | 2% | x | x | x
O=C(CSc1nc2ccc([N+](=O)[O-])cc2[nH]1)NC1CCCCCC1 | 16µM* | x | 1% | -5% | 3% | -8%
Cc1ccc(-c2nnc(Nc3ccc(C(=O)N(C)C)cc3)c3ccccc23)cc1S(=O)(=O)NC(C)(C)CO | 8% | x | 21µM* | 5% | 15% | 3%
CC(C)CCNC(=O)c1ccc2c(c1)N(Cc1ccccc1F)C(=O)c1ccccc1S2=O (stereo not given) | x | -1% | 6% | x | x | x
Cc1c(-c2ccccn2)c(=O)[nH]n1-c1ccc(F)cc1 | u | 5.6µM* | 3µM* | 3.5µM* | 0.5µM* | u
COc1cc(NC(=O)CCc2c(C)nn(-c3ccc(N4CCCCC4)nn3)c2C)cc(OC)c1OC | x | x | 19µM* | x | x | x
CCN(CC)CCC[C@H](C)Nc1c2ccc(Cl)cc2nc2ccc(OC)cc12 | x | 7%[20.6 µM] | x | x | x | x
O=C(O)Cc1ccc(NC(=O)c2ccc3c(c2)C(=O)N(CC2CCCO2)C3=O)cc1 (stereo not given) | -2% | x | -1% | 10% | -4% | 15%
COC(=O)c1ccccc1C(=O)N1CCCC(CNC(=O)c2ccc(F)cc2)C1 (stereo not given) | u | x | 1% | -5% | 1% | 0%
